Assay outcomes from PubChem.
This excerpt belongs to a sample that is enriched for hits.
Pf Dd2 growth – inhibitors of Plasmodium falciparum Dd2 growth | P. falciparum Dd2 growth, SYBR Green, 72 h | Potency, µM (highest dose often 28.9 µM), for inactives: top-dose activity, negative = inhibition, actives largely listed as inhibitors | 120,000 tested, 4.3% active; active = well fitted inhibition curve with a large enough effect;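 also: plate controls were DMSO vehicle for no effect and reference drug for full effect; nearly all actives have a fitted effect of over 65% in size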
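Readout: SYBR Green fluorescence, 485 nm excitation, 535 nm emission, after ~16 h lysis at 37C. Before that, Dd2-infected red cells (2.5% hematocrit) grew 72 h with compound, 29 uM top final concentration.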
The depositor's hits bear a star; i = inactive; [ ] = dose if it differs, or a comment. Potency is read from the fitted curve at half-maximal effect.

SMILES	Pf Dd2 growth
CC(C)NC(=O)C1c2ccccc2C(=O)N(C2CCCC2)C12CCCC2 (stereo not given)	11%
Cc1cc(OC2CNC2)ccc1F	-12%[44.1 µM]
COC[C@H]1CCCN1C(=O)CC[C@@H]1CNC(=O)[C@@H]2C[C@H](NC(=O)Nc3ccc(F)cc3F)CN12	-3%
O=C(COc1ccc(F)cc1)N1CCCC(c2noc(COc3ccccc3)n2)C1 (stereo not given)	6.3µM*
Cc1cccc(C)c1NC(=O)Cn1c(=O)n(Cc2ccccc2)c(=O)c2c(C)c(C(=O)N(C)C)sc21	8.9µM*
Cc1ccc(F)cc1-n1nc(-c2c(C)nc3scc(CC(=O)N4CCCC4)n3c2=O)cc1C	i
Cn1cccc1CNC(=O)Cn1nc2c(cc1=O)CCCC2	10%
CC1CCCN(C(=O)CN2C(=O)NC3(CCCCC3)C2=O)C1 (stereo not given)	4%
O=C(N1CCc2c(nc[nH]c2=O)C1)C1(S(=O)(=O)c2ccccc2)CC1	0%
COc1ccc(N2C(=O)C3(CCCCC3)C2C(=O)NCCCN2CCCC2)cc1 (stereo not given)	4.5µM*
CCN1C(=O)CCN(CC2CCCCC2)CC12CCOCC2	3.5µM*
COCCC(=O)N1CCCCCCNC(=O)CC1c1ccccc1 (stereo not given)	19%
CCCOc1cc(C)c2c(c1C)C[C@H](C(C)C(=O)N1CCN(CCO)CC1)CC2 (stereo not given in full)	i
CCCCNC(=O)CN1C(=O)NC2(CCC(C)CC2)C1=O (stereo not given)	-16%
O=C(NCCCc1nc2ccc(F)cc2[nH]1)C1NCCc2[nH]cnc21 (stereo not given)	-7%
COc1cc2nc(Nc3ccc(C)c(C)c3)nc(N)c2cc1OC	0.1µM*
O=C(NC1CCN(c2cc(-c3cccs3)[nH]n2)C1)c1cc2ccccc2[nH]1 (stereo not given)	14µM*
CO[C@H]1COCCN(C(=O)c2cccc(F)c2)C1	13%[44.1 µM]
Cc1ccccc1NC(=O)N1CCCC(Cn2c(C3CC3)nc3cccnc32)C1 (stereo not given)	i
CCS(=O)(=O)N1CC(F)(F)C[C@H]1c1nc(-c2cccnc2)no1	i
Nc1cnc(-c2cccnc2)nc1	-14%
CC(=O)c1ccc(NC(=O)CCSc2nc(-c3ccco3)cc(C(F)(F)F)n2)cc1	-6%
OC(c1ccccc1)c1nc(Nc2ccc(Cl)cc2F)n[nH]1 (stereo not given)	i
CCOc1ccccc1NC(=O)c1sc2nc(-c3ccc(OC)cc3)ccc2c1N	16%
COc1ccc(NC2CCCN(C(=O)CCCS(N)(=O)=O)C2)cc1 (stereo not given)	-4%
SMILES	Pf Dd2 growth
COc1cccc(CNC(=O)[C@@H]2C[C@@H](O)CN2C2CCN(C(=O)c3cccc(OC)c3)CC2)c1	-11%
O=C(c1ccccc1)N1CCn2c(nn(-c3ccncc3)c2=O)C1	9%[44.1 µM]
Cc1cc(C)cc(NC(=O)CSc2nc(-c3cccc(Cl)c3)nc3c2Cc2c(CO)cnc(C)c2O3)c1	-26%
O=C(NCc1ccncc1)C1CN(Cc2cccnc2)CC12CCOCC2 (stereo not given)	8%
CCCn1c(C)cnc1CC1CCN(C(C)=O)C1 (stereo not given)	14%
O=C1CCN(C(=O)COc2ccccc2)CCCCCCN1	-15%
O=C1[C@@H]2C[C@@H](CN2C(=O)c2ccccc2)Oc2ccccc2N1CC1CC1	5%[44.1 µM]
COC(=O)N1CCCCC(NC(=O)CCCc2nc(-c3ccccc3C)no2)C1 (stereo not given)	-19%
COc1ccc(NC(=O)c2cc(C3CC3)nc3c2c(C)nn3-c2ccccc2)cc1	6%
Cc1ccc(C#N)c(N2CCCC(c3nccn3CC3CCC3)C2)n1 (stereo not given)	i
O=C(Cc1ccc(F)cc1)NC1CCN(c2ccc(F)cc2)C1=O (stereo not given)	i
Cc1ccc(C2NC(=O)c3n[nH]c(-c4cccs4)c32)cc1 (stereo not given)	-2%
CSCC(=O)N1CC[C@H](NC(=O)NC(C)C)[C@H]1C(=O)N[C@H](Cc1ccccc1)C(N)=O	-8%
C=CCNc1ncnc2c1CCN(C(=O)Cc1c[nH]c(=O)[nH]c1=O)CC2	12%
CCCN1CCN(C(=O)c2ccc3c(c2)n(CC)c(=O)c2ccnn23)CC1	i
Cc1cc(N2CCCN(C(=O)Nc3nncs3)CC2)ccn1	5%
Cc1ccc(-c2cn3c(n2)CO[C@@H](CNCc2ccc(S(C)(=O)=O)cc2)C3)cc1	i
COc1ccc(NC(=O)c2c(NC(=O)COc3ccccc3)sc3c2CCC(C)C3)cc1 (stereo not given)	8%
CC(C)C(=O)Nc1ccc2nc(SCC(=O)N3CCOCC3)sc2c1	5%
COc1cccc(Nc2cc3[nH]ccc3c(C(=O)NCc3c(C)cc(C)[nH]c3=O)n2)c1	11µM*
OC1(c2csc(CN3CCc4ccccc4C3)n2)CCN(Cc2ccccc2F)CC1	i
COc1cccc(CC(=O)NCc2ccc(Cl)s2)c1	-6%
Cc1nncn1C1CCN(S(=O)(=O)c2ccc(C(C)C)cc2)CC1	i
COc1ccc(NC(=O)c2c(NCc3cccs3)sc3c2CCCC3)cc1	7.9µM*
COCc1nncn1C1CCN(S(=O)(=O)c2ccc(C(F)(F)F)cc2)CC1	-1%
SMILES	Pf Dd2 growth
CCOc1ccc(NC(=O)c2cn(C)c(=O)c3cc(OC)c(OC)cc23)cc1	21%
CCCCC(=O)Nc1c(C(=O)N2CCN(c3ccccc3F)CC2)oc2ccccc12	11µM*
O=C(NCCc1ccccc1)c1cnc2n1CCN(CCc1ccccc1)CC2	11%[44.1 µM]
CCC(CC)C(=O)N1CCC(Oc2nccnc2N(C)C)C1 (stereo not given)	-14%
CCn1nccc1C(=O)N1CC(N(Cc2cccnc2)CC(C)C)C1	-25%
O=C(NC1CCCCC1)N1C[C@@H]2C[C@H](C1)c1c(-c3ccc4ccccc4c3)ccc(=O)n1C2	-17%
O=C(NCCc1ccccc1)c1ccc2c(c1)N(Cc1c(F)cccc1Cl)C(=O)CS2	i
C=CCNC(=O)N[C@H]1CCN2C(=O)c3ccc(Cl)cc3NC(=O)[C@@H]2C1	26%[44.1 µM]
CC(C)(C)OC(=O)N1CCC(c2c(C(=O)NCc3ccc(F)cc3)cnn2-c2ccc(F)cc2)CC1	-12%
CN(C)CC(=O)N1C[C@@H]2C[C@H](C1)c1ccc(-c3ccccc3CN3CCOCC3)c(=O)n1C2	-10%
O=C(N1CCN(Cc2ccccc2)CC(O)C1)C1(N2CCCC2)CCCC1 (stereo not given)	4.5µM*
CN(C)C[C@@H]1CN(Cc2ccccc2)C[C@H]1NC(=O)c1nccn1C	-18%
CC(=O)N1CCC(N2CCC3(CC2)CC(C(=O)N2CCOCC2)N(C)C3)CC1 (stereo not given)	1%
COc1ccc(CN2CCN(c3nc4ccccc4o3)CC2CCO)c(F)c1 (stereo not given)	-8%
CC(=O)C1=C(c2ccc(Cl)cc2)N(C(C)=O)n2c(nnc2C2CCCCC2)S1	1µM*
